Hit rate of the full screen: of about 5,500 compounds, about 2,000 (36%) were called active. Inconclusive results (about 18%) are left out. Cut-off read from the data, not from the text of the source: active = normalized growth mostly below about 0.91 (no sharp cut-off); inconclusive = no clear call, values can overlap the other calls; inactive = mostly above about 0.92. The list shows a part of the results.
Experiment: chemical genetic growth profiling, strain panel (AID 1159580);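 note: tested at 20 µM; growth read once vehicle control cultures reached saturation at 30 °C; 1 = growth at the plate median or of vehicle wells; lower values mean less growth of the strain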
Settings: S. cerevisiae deletion strains, growth OD
[1] = locus YDR150W, strain NUM1, stronger effect = lower value
[2] = locus YGR078C, strain PAC10, stronger effect = lower value
[3] = locus YNL153C, strain GIM3, stronger effect = lower value
[4] = locus YNL322C, strain KRE1, stronger effect = lower value
[5] = locus YPL055C, strain LGE1, stronger effect = lower value
[6] = locus YPL241C, strain CIN2, stronger effect = lower value

Measured: normalized growth

c1ccc2c(N3CCNCC3)cccc2c1
inactive: locus YAL040C, strain CLN3, stronger effect = lower value 1.03 | locus YCL061C, strain MRC1 (second series), stronger effect = lower value 1 | [1] 0.994 | locus YDR363W, strain ESC2, stronger effect = lower value 0.999 | locus YER002W, strain NOP16, stronger effect = lower value 1.01 | [2] 0.993 | locus YGR229C, strain SMI1, stronger effect = lower value 1.02 | locus YMR307W, strain GAS1, stronger effect = lower value 0.99 | [3] 0.991 | locus YNL175C, strain NOP13, stronger effect = lower value 1.01 | locus YNL197C, strain WHI3, stronger effect = lower value 0.997 | locus YNL224C, strain SQS1, stronger effect = lower value 1.01 | [4] 1.01 | locus YOR083W, strain WHI5 (second series), stronger effect = lower value 1 | [5] 1.02 | [6] 1

COc1ccccc1N1CCN(Cc2ccc(F)cc2)CC1
inactive: locus YAL013W, strain DEP1, stronger effect = lower value 1.02 | locus YBR229C, strain ROT2, stronger effect = lower value 0.993 | locus YCL061C, strain MRC1, stronger effect = lower value 1 | locus YDL101C, strain DUN1, stronger effect = lower value 0.992 | [1] 1.02 | locus YEL061C, strain CIN8, stronger effect = lower value 1.01 | [2] 1.01 | locus YHR030C, strain SLT2, stronger effect = lower value 1.06 | locus YHR087W, strain rtc3, stronger effect = lower value 1.01 | locus YJL187C, strain SWE1, stronger effect = lower value 1.02 | locus YJR043C, strain POL32, stronger effect = lower value 1.01 | locus YJR075W, strain HOC1, stronger effect = lower value 0.983 | locus YKL190W, strain CNB1, stronger effect = lower value 1.02 | locus YLR039C, strain RIC1, stronger effect = lower value 0.987 | locus YLR058C, strain SHM2 (second series), stronger effect = lower value 1.02 | locus YLR085C, strain ARP6, stronger effect = lower value 1.04 | locus YLR262C, strain YPT6, stronger effect = lower value 1.01 | locus YML094W, strain GIM5, stronger effect = lower value 1 | locus YMR219W, strain ESC1, stronger effect = lower value 1.01 | locus YMR263W, strain SAP30, stronger effect = lower value 1.01 | locus YNL128W, strain TEP1, stronger effect = lower value 1.02 | [3] 0.997 | locus YNL298W, strain CLA4 (second series), stronger effect = lower value 1.05 | [4] 1 | locus YNR030W, strain Alg12, stronger effect = lower value 1.04 | [5] 1 | [6] 0.998 | locus YPR135W, strain CTF4, stronger effect = lower value 1
